In ChEMBL document CHEMBL3988442, “University of Dundee, Small-Polar-MMV Screening Library” (2021):
For some assays here: Entries with a potency or affinity are not part of this list.

Columns and labels:
Set-up in all cases: scale not given: direction of the effect not stated beside the values
[1] = target: Protein translocase subunit SecA (Escherichia coli (strain K12)) (UniProt P10408); test: Assay to Identify E. coli SecA ATPase Inhibitors; type: functional; settings: 30 µM
[2] = target: T1, Ubiquitin-activating enzyme e1, putative (Leishmania donovani (strain BPK282A1)) (UniProt E9BSI1); test: Leishmania donovani Ubiquitin Activating Enzyme (LdE1); type: functional; settings: 30 µM
T1 sequence (whole entry): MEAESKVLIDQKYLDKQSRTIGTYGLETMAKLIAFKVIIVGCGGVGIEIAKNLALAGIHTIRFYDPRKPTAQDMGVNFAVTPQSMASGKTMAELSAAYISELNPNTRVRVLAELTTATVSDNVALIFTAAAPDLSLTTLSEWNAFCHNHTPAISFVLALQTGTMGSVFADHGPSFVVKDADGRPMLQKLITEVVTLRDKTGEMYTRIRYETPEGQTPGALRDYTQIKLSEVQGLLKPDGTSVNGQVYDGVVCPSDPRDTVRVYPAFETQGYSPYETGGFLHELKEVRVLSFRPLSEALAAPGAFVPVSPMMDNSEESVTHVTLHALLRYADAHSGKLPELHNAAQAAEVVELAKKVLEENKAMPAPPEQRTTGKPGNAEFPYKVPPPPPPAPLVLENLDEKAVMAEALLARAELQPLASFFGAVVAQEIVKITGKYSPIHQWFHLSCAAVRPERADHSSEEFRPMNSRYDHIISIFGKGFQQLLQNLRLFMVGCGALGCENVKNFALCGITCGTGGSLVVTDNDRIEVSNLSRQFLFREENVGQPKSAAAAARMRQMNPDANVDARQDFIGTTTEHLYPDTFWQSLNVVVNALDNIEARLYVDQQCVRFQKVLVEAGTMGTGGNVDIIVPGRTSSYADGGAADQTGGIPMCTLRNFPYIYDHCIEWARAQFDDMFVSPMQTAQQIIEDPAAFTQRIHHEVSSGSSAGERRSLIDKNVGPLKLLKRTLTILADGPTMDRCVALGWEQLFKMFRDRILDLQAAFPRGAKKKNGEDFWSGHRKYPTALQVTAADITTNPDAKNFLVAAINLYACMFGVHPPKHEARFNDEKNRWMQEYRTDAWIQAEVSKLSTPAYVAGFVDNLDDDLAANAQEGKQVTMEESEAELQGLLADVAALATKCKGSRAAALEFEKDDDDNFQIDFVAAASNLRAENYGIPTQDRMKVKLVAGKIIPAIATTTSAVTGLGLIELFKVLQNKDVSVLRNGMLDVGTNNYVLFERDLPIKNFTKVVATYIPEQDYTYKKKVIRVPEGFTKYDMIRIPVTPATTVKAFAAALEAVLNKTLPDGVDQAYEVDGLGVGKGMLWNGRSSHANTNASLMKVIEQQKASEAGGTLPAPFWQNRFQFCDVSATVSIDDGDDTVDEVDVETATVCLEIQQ

[3] = target: AMP-activated protein kinase, AMPK (Homo sapiens) (UniProt P54646+O43741+P54619+Q9UGJ0+Q9Y478+Q13131+Q9UGI9); test: AMP-dependent Kinase enzyme assay. An in vitro enzyme assay that detects ADP turnover that is directly proportional to AMPK activity. This uses naive AMPK that is activated during the assay with MK-8722; type: functional; settings: 30 µM
[4] = target: Sialic acid-binding Ig-like lectin 9 (Homo sapiens) (UniProt Q9Y336); test: Hs-Siglec9 ALPHAscreen SOP 20170721; settings: 10 µM
Sequence of Sialic acid-binding Ig-like lectin 9 (Homo sapiens) (Q9Y336 whole entry): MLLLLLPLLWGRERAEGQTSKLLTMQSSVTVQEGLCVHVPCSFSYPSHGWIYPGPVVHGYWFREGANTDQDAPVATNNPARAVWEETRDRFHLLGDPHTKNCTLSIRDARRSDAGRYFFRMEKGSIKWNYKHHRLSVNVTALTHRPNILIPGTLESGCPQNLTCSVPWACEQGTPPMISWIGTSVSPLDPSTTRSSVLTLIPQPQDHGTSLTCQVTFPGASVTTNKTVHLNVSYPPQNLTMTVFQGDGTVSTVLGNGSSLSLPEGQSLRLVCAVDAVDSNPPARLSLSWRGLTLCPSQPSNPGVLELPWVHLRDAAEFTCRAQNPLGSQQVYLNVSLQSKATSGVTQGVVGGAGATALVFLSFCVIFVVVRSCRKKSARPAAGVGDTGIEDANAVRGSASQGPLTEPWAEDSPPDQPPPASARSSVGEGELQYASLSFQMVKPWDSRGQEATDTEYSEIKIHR

[5] = system: Trypanosoma cruzi; test: Trypanosoma cruzi phosphomannomutase and mannose-1-phosphate guanylyltransferase assay; type: functional; settings: 10 µM
[6] = target: T2, Arginase-2, mitochondrial (Homo sapiens) (UniProt P78540); test: in vitro enzyme assay to detect the production of urea directly proportional to the activity of Arginase II; type: functional; settings: 33.3 µM; further: in the data most compounds retested in dose-response had high values
T2 sequence (whole entry): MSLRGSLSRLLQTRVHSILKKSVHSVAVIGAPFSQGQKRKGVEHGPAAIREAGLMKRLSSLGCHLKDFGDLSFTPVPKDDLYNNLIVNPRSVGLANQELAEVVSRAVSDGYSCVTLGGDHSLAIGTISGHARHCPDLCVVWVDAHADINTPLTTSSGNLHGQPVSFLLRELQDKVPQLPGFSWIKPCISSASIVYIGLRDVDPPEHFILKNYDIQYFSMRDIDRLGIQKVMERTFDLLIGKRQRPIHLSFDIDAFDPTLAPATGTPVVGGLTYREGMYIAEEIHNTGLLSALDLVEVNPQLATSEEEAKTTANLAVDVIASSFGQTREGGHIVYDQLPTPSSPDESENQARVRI

[7] = target: T3, Proteasome subunit beta (Trypanosoma cruzi) (UniProt O96673); test: Trypanosoma cruzi proteasome chymotrypsin-like activity (TcProtChymo) assay.; further: in the data most compounds retested in dose-response had high values; type: functional; settings: 9.37 µM
T3 sequence (whole entry): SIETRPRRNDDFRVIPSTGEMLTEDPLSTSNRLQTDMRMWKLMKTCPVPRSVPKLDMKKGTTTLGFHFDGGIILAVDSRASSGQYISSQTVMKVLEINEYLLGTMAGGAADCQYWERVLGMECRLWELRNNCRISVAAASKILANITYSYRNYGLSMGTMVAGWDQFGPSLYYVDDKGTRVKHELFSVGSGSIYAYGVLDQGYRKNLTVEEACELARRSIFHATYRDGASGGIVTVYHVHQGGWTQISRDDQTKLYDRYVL

[8] = organism: Homo sapiens; test: To identify inhibition of the IFN signalling (Jak-Stat) pathway via expression of an eGFP reporter gene under the control of an IFN-stimulated response element (ISRE) containing MxA promoter.; type: functional; settings: 30 µM
[9] = target: T4, Tyrosyl-tRNA synthetase, putative (Trypanosoma cruzi (strain CL Brener)) (UniProt Q4DSP6); test: Trypanosoma cruzi tyrosyl tRNA synthetase (TcYRS) _High Tyrosine SOP; type: functional; settings: 30 µM; further: in the data most compounds retested in dose-response had high values
T4 sequence (whole entry): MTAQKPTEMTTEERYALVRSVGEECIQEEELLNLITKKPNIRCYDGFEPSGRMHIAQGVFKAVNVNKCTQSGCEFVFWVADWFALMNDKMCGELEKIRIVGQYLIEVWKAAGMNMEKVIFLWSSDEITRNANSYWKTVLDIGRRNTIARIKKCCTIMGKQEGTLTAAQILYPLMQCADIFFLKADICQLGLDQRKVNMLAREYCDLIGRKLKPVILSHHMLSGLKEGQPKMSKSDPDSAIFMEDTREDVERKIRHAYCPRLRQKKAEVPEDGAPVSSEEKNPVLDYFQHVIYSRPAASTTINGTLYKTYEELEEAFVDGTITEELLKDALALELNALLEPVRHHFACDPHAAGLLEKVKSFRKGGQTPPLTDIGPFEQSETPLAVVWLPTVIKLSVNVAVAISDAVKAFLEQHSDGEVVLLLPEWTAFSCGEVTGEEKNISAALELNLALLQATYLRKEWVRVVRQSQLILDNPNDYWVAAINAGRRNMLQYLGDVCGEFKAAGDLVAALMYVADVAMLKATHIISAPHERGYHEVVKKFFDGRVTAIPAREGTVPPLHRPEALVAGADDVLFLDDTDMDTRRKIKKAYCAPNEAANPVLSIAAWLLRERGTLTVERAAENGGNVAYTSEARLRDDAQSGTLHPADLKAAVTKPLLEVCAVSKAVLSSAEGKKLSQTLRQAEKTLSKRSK

[10] = target: T4, Tyrosyl-tRNA synthetase, putative (Trypanosoma cruzi (strain CL Brener)); test: Trypanosoma cruzi tyrosyl tRNA synthetase (TcYRS) SOP; type: functional; settings: 30 µM
[11] = target: Chromo domain-containing protein 1 (Saccharomyces cerevisiae (strain ATCC 204508 / S288c) (Baker's yeast)) (UniProt P32657); test: ScCHD-1 Enzyme Inhibition Assay; type: functional; settings: 30 µM; further: in the data most compounds retested in dose-response had high values
Sequence of Chromo domain-containing protein 1 (Saccharomyces cerevisiae (strain ATCC 204508 / S288c) (Baker's yeast)) (P32657 whole entry, the tested form may be a part): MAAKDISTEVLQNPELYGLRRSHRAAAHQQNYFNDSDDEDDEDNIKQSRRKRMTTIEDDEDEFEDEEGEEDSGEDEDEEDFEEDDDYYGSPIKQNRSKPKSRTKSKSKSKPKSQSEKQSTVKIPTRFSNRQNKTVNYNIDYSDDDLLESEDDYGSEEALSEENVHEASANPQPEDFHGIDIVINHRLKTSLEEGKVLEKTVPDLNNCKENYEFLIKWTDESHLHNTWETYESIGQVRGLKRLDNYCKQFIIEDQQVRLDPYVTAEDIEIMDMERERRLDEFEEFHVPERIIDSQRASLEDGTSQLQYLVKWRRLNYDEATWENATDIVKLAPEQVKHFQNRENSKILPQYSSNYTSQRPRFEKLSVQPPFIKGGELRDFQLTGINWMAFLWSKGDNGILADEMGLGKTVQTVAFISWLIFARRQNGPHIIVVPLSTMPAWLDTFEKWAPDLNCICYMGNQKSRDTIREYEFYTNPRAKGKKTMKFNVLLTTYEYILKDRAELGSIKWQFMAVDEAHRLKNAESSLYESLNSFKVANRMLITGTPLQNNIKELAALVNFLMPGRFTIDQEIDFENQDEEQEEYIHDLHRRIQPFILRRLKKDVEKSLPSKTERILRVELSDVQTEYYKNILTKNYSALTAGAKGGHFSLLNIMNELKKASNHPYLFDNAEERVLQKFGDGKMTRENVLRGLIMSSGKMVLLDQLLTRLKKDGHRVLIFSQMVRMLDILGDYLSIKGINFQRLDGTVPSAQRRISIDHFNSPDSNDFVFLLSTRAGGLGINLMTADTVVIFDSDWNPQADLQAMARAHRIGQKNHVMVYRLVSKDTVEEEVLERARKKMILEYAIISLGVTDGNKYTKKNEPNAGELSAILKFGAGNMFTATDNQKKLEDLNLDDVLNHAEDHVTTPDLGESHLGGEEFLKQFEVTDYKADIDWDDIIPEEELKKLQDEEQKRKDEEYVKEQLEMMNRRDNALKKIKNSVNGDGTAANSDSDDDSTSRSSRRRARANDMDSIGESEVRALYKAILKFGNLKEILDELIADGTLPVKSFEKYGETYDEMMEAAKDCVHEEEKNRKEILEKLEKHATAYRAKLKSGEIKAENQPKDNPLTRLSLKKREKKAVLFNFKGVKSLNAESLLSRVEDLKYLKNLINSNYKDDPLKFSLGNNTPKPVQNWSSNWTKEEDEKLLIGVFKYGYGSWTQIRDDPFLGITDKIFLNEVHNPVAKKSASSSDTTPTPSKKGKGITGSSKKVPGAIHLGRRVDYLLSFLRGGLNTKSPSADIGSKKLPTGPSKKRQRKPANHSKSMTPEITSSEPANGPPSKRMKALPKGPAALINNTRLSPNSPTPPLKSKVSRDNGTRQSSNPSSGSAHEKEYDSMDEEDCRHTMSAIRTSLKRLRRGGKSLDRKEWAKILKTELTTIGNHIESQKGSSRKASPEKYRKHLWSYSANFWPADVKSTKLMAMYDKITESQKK

Sequence of Protein translocase subunit SecA (Escherichia coli (strain K12)) (P10408 whole entry): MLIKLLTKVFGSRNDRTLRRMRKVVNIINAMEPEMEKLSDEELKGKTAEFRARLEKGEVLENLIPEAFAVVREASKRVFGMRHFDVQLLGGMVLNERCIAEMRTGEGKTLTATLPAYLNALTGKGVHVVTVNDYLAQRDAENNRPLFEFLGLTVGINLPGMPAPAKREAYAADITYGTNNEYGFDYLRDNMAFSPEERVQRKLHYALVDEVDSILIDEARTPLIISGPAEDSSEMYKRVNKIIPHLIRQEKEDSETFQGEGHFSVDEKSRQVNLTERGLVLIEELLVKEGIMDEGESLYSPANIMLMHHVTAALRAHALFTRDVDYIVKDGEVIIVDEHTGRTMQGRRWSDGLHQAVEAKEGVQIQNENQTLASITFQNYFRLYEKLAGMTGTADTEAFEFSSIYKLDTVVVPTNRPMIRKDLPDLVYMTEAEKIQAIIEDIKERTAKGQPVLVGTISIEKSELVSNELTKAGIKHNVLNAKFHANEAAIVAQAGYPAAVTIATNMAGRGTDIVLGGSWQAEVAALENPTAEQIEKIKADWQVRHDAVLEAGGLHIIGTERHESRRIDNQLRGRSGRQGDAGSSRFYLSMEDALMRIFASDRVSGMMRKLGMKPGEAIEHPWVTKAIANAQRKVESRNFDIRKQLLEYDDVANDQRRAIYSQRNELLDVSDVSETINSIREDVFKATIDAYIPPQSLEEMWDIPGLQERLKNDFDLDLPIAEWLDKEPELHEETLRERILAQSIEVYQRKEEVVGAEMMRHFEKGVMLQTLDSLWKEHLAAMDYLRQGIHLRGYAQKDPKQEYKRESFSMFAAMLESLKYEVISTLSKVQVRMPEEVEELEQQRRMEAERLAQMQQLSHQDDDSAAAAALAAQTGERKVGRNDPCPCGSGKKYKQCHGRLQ

SMILES	Percent Effect [1]	Percent Effect [2]	Percent Effect [3]	Percent Effect [4]	Percent Effect [5]	Percent Effect [6]	Percent Effect [7]	Percent Effect [8]	Percent Effect [9]	Percent Effect [10]	Percent Effect [11]
CCOc1ccc(Cl)c(C(=O)N2CCN(c3cnccn3)CC2)n1	-4.82%	23.4%	-2.68%	6.96%	8.43%	1.42%	15.5%	17.5%	10.7%	24.4%	-12.4%
O=C(COCC1CC1)N1CCCC(n2cccn2)C1 (configuration not stated)	-2.32%	13.9%	1.73%	-2.9%	-2.36%	2.8%	13.4%	-5.32%	-1.04%	-7.59%	-22.9%
O=C(CCNC(=O)c1ccoc1)NCc1ccccc1F	2.18%	13%	3.8%	-2.98%	-2.45%	6.53%	19.5%	24%	5.71%	18.8%	-3.8%
CC(=O)N(Cc1noc(C)n1)C1CCN(Cc2cc(C)on2)C1 (configuration not stated)	-2.56%	18.2%	1.37%	-5.63%	0.0979%	-1.05%	18.5%	12.2%	10.5%	30.6%	-15%
Cc1cc(N(C)C)nc(C2(C)CCCN2C(=O)c2cnccn2)n1 (configuration not stated)	-2.86%	8%	5.28%	-5.27%	7.48%	2.1%	11.4%	-1.62%	1.06%	8.97%	-2.81%
CC(=O)Nc1nc(C(=O)N2CCCC2c2noc(C)n2)cs1 (configuration not stated)	-6.47%	-5.2%	10.4%	-6.87%	-7.12%	2.13%	-2.2%	22.6%	-1.94%	-17.1%	-6.82%
Cc1occc1C(=O)N1CCc2c(COCC3CC3)cncc2C1	-1.99%	18.9%	-0.121%	-6.57%	3.03%	7.96%	26.8%	13.8%	10.8%	20.5%	-0.136%
O=C(c1ncccn1)N1C[C@H]2CCC[C@@]2(COCc2ccncc2)C1	-1.29%	23.4%	-4.05%	-10.3%	4.63%	4.52%	13.9%	11.8%	3.17%	14.1%	-11.1%
O=C(c1cnco1)N1C[C@@H]2CC[C@H](Oc3ccccc3F)[C@@H]2C1	-8.63%	-6.76%	3.39%	-7.43%	-3.16%	-2.09%	3.74%	25.5%	-4.3%	-9.09%	-6.6%
N#CCSCCCN1CCCN(C(=O)c2ccccc2)CC1	-1.53%	-5.48%	0.11%	1.74%	-4.17%	3.19%	1.63%	14.4%	1.04%	3.7%	6.49%
CS(=O)(=O)c1ccc(OCCNCc2cccc(F)c2)cc1	-6.14%	0%	1.51%	6.7%	3.57%	-0.798%	4.02%	3.81%	8.33%	13.6%	3.19%
COCc1ccccc1CNCc1c(C)nn(C)c1N(C)C	-5.19%	10.8%	-41.2%	6.46%	-0.849%	0%	-5.04%	-1.56%	9.36%	6.17%	-5.6%
Cc1nn(C)c(Cl)c1C1CCCN1C(=O)c1ccc2nncn2c1 (configuration not stated)	-3.02%	0%	2.19%	-4.7%	-4.25%	0%	3.6%	-2.92%	-4.43%	-6.17%	-0.833%
O=C1NCCCCC1Sc1nnc(C2CC2)n1C1CC1 (configuration not stated)	1.19%	11%	-3.07%	-9.6%	3.72%	8.64%	18.5%	23.5%	5.38%	15%	-13.5%
CC1(C)CC(N(Cc2ccccc2)Cc2cccnc2)CC(C)(C)N1	-8.83%	17.6%	-4.84%	9.22%	5.73%	-6.73%	7.8%	-4.57%	6.45%	9.09%	-29.8%
O=C(NCc1ccc(-c2ccn[nH]2)cc1)N1CCC(N2CCCC2)C1 (configuration not stated)	-6.43%	2.63%	-5.77%	6.24%	1.59%	-5.4%	4.65%	5.01%	10.3%	18.5%	1.9%
COc1cc(N2CC[C@H](O)[C@@H]2Cc2cnn(C)c2)ncn1	-0.518%	10.8%	1.19%	-5.15%	-3.62%	8.6%	19.2%	-8.64%	3.24%	10.3%	-2.09%
CS(=O)(=O)c1ccc(CNCC2CCN(CCO)CC2)cc1	-6.48%	0%	-13.5%	3.88%	-4.9%	-3.64%	6.03%	21.2%	-2.15%	-5%	-3.22%
c1csc(-c2noc(CCCN3CCCC3Cn3cccn3)n2)c1 (configuration not stated)	-4.94%	-13.5%	-5.55%	4.78%	0.849%	-6.41%	-1.98%	0.955%	4.43%	1.24%	-1.71%
CC(C)N(C)S(=O)(=O)N(C)Cc1ccc2c(c1)OCO2	-6.28%	15.6%	-11.7%	5.6%	10.5%	2.49%	12.7%	13.3%	5.83%	21.9%	-8.74%
CC(C)c1nc(CC(=O)Nc2nc(CN3CCCCCC3)cs2)cs1	-2.6%	-15.6%	-8.27%	-10.6%	13.8%	-4.84%	4.61%	1.12%	10.5%	23.5%	-15.2%
CC(=O)N1CCN(C(=O)c2cnn(-c3ccccc3Cl)c2)CC1	-5.95%	21.6%	-7.37%	17.5%	6.32%	-8.82%	9.19%	13.8%	8.37%	18.5%	-9.57%
